In PubChem BioAssay:
Results filed as inconclusive are left out. Active and inactive are the calls of the source.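 Rule for the calls, unless noted: active = viability at or below 27.92% in each of two runs, the all-compound median minus 4 SD; inconclusive = no clear call, values can overlap the other calls; inactive = the rest.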

What was measured:
[1] = reducers of endogenous Her2 protein level, primary screen, SKBR3 breast tumor cells, AlphaScreen, ATP viability (AID 461;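 active = Her2 level under about 52% in both replicate screens, with viability over 70% of control, limit read from the data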;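 for Her2 level: lower value means less Her2 protein in the cells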;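 for viability: percent of carrier control wells set as 100% viability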); settings: 18-24 h, measured here: SKBR3 viability, ATP luminescence, at 10 µM
[2] = biological target: Receptor tyrosine-protein kinase erbB-2 (Homo sapiens) (UniProt P04626); experiment: as above; settings: 18-24 h, at 10 µM, stronger effect = lower value
[3] = SK-BR-3 cell growth inhibitors, pilot screen, 24 h, human (AID 572;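 active = viability at or below 10% of carrier control in both of two separate runs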;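 note: compound exposure lasted between 18 and 24 h rather than exactly 24 h; 100% = carrier-treated control wells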); settings: SK-BR-3 viability, CellTiter-Glo luminescence, at 10 µM, stronger effect = lower value
[4] = HUVEC growth inhibition – cell-based, human, primary screen (AID 575;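 active = viability at or below 30% in both replicate assays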;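 note: 100% = median of untreated cell wells with 0.1% DMSO on each plate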); settings: HUVEC proliferation, CellTiter-Glo luminescence, 72 h; at 10 µM; stronger effect = lower value
[5] = growth inhibitors of H69AR lung tumor, primary screen, human, duplicate replicates (AID 580;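 active = viability at or under a set limit in both replicates, limit being median viability minus 3 SD, cut at about 48% in these data, passing the limit was not always enough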;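 note: 100% = mean luminescence of untreated wells and 0% = no signal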); settings: H69AR lung tumor cells viability, ATP luminescence, 72 h; at 10 µM; stronger effect = lower value
[6] = reversal of MRP1-mediated doxorubicin resistance, pilot screen, H69AR cells, doxorubicin co-treatment (AID 601;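 active = viability loss from added drug above about 55%, and viability with drug at most 40%, in both replicates, limit read from the data, passing the limit was not always enough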); settings: CellTiter-Glo, 72 h, at 10 µM; for differential viability (reversal): stronger effect = higher value
[7] = 384-well plate pilot, post-Golgi transport modulator project, inhibition of yeast transport mutant growth (AID 636; in the data active = inhibition above about 31%); settings: absorbance 615 nm, about 18 h, stronger effect = higher value
[8] = growth suppression of yeast trafficking mutant, preliminary HTS, modulators of trafficking downstream of Golgi apparatus project, 1536-format plate, OD 615 nm (AID 637; in the data active = inhibition above about 30%); settings: yeast transport mutant growth, absorbance 615 nm, 18 h; stronger effect = higher value
[9] = OD615 S. cerevisiae growth inhibition, permissive medium, pilot counter-assay, permissive growth control for S. cerevisiae lifespan shortening project (AID 705;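 active = growth inhibition above 25% in both replicates, a cutoff set 3 SD above the mean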); settings: OD615, 24 h, at 10 µM, stronger effect = higher value
[10] = Restrictive medium S. cerevisiae growth inhibition, OD615, pilot screen of yeast lifespan reduction project, restrictive growth control (AID 706;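 active = growth inhibition above a set limit, 3 SD over mean compound inhibition, in both replicates, cut at about 43% in these data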;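 note: modified DeaD lifespan yeast strain shifted to restrictive glucose medium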); settings: OD615, 48 h, at 10 µM, stronger effect = higher value
[11] = viability gain of MRP-1-high H69AR cells under doxorubicin, pilot screen, MRP-1 activator project, CellTiter-Glo, duplicate (AID 807;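 active = viability increase at or above a cutoff of the median across tested compounds plus 3 SD, cut at about 8.5% in these data, passing the limit was not always enough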;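 note: compound pretreatment 18-22 h then 72 h combined with doxorubicin; 0% = doxorubicin alone and 100% = vehicle without doxorubicin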); settings: H69AR viability with doxorubicin, CellTiter-Glo luminescence; at 10 µM; stronger effect = higher value
[12] = growth suppression of beta-catenin knockout HCT116, pilot screen, human colon tumor cells (AID 823;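 active = cell viability at or below a set limit in both duplicate runs, the limit being the all-compound median minus 4 SD, cut at about 23% in these data, passing the limit was not always enough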;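 note: 0% = wells killed by 20 µM Hyamine and 100% = untreated DMSO cell wells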); settings: CellTiter-Glo, 60 h, at 10 µM, stronger effect = lower value
[13] = growth suppression of PTEN-deleted HCT116, pilot screen, cell-based, HCT116 clonal line, CellTiter-Glo (AID 824); settings: 60 h, at 10 µM, stronger effect = lower value;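 note: 0% = 20 µM Hyamine control and 100% = vehicle cell control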
[14] = inhibitors of the yeast RAM network, pilot screen, dse1pr::URA3 reporter, 5-FOA selection (AID 869;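 active = inhibition over a set limit, the all-compound mean plus 3 SD, in both replicate runs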;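 note: 0% = DMSO wells with no growth and 100% = 10 µM 1-NA-PP1 with full growth; RAM network block rescues cells from 5-FOA so hits raise OD615 growth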); settings: S. cerevisiae dse1pr::URA3 5-FOA growth, OD615, 2 d; at 10 µM; stronger effect = higher value; strain carries analog-sensitive mutant Cbk1 kinase
[15] = RAM signaling pathway blockade in yeast – S. cerevisiae, Pdr1DBD-CYC8 efflux-inhibited sensitized strain, primary screen (AID 1298;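 active = RAM network inhibition above 8.4% in each of two replicates, 3 SD over the compound average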;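 note: 0% = DMSO untreated cells without growth and 100% = 10 µM 1-NA-PP1 full growth; higher means more yeast growth rescued from 5-FOA killing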); settings: S. cerevisiae cbk1-as DSE1-URA3 strain, 5-FOA growth OD615, 2 d; at 50 µM; stronger effect = higher value
[16] = H69AR cells + 2 uM doxorubicin, measured here: viability with 2 uM doxorubicin, stronger effect = lower value
[17] = H69AR cells, compound alone cytotoxicity

Chain of Receptor tyrosine-protein kinase erbB-2 (Homo sapiens) (P04626 whole entry, looked up): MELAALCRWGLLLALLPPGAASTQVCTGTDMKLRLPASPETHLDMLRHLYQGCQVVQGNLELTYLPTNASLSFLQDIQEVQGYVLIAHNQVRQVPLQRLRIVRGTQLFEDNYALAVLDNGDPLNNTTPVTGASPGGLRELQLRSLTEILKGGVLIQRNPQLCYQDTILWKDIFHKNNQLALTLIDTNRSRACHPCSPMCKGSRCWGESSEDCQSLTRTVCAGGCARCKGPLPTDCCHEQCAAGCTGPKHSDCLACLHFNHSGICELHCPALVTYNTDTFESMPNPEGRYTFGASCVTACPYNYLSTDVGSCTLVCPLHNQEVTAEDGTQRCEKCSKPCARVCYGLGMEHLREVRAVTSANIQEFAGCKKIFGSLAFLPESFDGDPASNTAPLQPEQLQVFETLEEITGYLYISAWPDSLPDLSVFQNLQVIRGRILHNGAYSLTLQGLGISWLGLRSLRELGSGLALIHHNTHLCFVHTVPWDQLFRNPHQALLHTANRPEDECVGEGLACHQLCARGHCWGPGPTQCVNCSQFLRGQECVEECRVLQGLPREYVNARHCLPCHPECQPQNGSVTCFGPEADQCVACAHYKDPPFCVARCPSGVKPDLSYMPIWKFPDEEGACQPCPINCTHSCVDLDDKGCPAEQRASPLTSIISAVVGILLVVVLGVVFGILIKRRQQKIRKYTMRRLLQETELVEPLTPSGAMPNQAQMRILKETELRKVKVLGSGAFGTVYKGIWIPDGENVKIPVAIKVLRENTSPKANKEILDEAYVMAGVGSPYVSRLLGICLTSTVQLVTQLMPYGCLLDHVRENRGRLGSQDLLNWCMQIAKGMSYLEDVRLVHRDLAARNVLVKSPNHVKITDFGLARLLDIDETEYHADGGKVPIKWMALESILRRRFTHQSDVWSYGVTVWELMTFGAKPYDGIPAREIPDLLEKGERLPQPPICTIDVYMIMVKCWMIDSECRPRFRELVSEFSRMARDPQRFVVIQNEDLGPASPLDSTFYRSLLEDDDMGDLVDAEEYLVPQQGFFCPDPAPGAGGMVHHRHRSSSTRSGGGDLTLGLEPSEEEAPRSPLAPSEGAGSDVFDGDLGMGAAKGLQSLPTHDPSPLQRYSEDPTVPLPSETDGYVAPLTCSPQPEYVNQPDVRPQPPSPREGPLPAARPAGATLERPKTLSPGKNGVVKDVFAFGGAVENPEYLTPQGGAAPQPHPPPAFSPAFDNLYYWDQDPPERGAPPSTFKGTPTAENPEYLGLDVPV

SMILES | viability [1] | Her2 level [2] | viability [3] | viability [4] | viability [5] | differential viability (reversal) ([6]; H69AR cells + 2 uM doxorubicin) | viability [6, 16] | viability [6, 17] | inhibition [7] | inhibition [8] | growth inhibition [9] | growth inhibition [10] | viability increase [11] | viability [12] | viability [13] | inhibition [14] | RAM network inhibition [15]
COc1ccc(CNC(=O)c2ccc(CN3CCOCC3)cc2)cc1 | 116% | 93.5% (inactive) | 116% (inactive) | 99.8% (inactive) | 92.1% (inactive) | 12.5% (inactive) | 79.6% | 92.1% | -4% (inactive) | 4.52% (inactive) | -8.78% (inactive) | -16.6% (inactive) | -0.28% (inactive) | 96.4% (inactive) | 105% (inactive) | 1.33% (inactive) | 0.16% (inactive)
COc1ccc(N2C(=O)CCC(C(=O)N3CCCCC3)C2c2ccc(OC)c(OC)c2)cc1 (stereo not drawn) | 100% | 90.5% (inactive) | 100% (inactive) | 92.3% (inactive) | 95.4% (inactive) | 2.14% (inactive) | 93.2% | 95.4% | -6.67% (inactive) | -1.11% (inactive) | -0.77% (inactive) | -8.71% (inactive) | 0.42% (inactive) | 105% (inactive) | 98.2% (inactive) | 0.405% (inactive) | 2.24% (inactive)
Cc1cc(OCC(=O)NCCO)cc(C)c1Cl | 99% | 120% (inactive) | 99% (inactive) | 76% (inactive) | 96.4% (inactive) | 8.84% (inactive) | 87.6% | 96.4% | 1.56% (inactive) | -1.67% (inactive) | -15% (inactive) | 0.385% (inactive) | -0.21% (inactive) | 99.1% (inactive) | 99.6% (inactive) | 1.37% (inactive) | 6.24% (inactive)
O=C1NC2(Nc3ccccc31)C(=O)Nc1ccccc12 (stereo not drawn) | 99% | 83% (inactive) | 99% (inactive) | 86.8% (inactive) | 156% (inactive) | 58.3% (inactive) | 97.3% | 156% | -4.86% (inactive) | -3.44% (inactive) | 0.15% (inactive) | -6.17% (inactive) | -3.77% (inactive) | 98.8% (inactive) | 85.2% (inactive) | 1.85% (inactive) | 2.35% (inactive)
Clc1ccc(Nc2ncnc3c2cnn3-c2ccccc2)cc1 | 116% | 90.5% (inactive) | 116% (inactive) | 86% (inactive) | 78.7% (inactive) | 7.29% (inactive) | 71.4% | 78.7% | -4% (inactive) | 0% (inactive) | -10.8% (inactive) | -13.1% (inactive) | -2.81% (inactive) | 81.7% (inactive) | 74.8% (inactive) | 0.855% (inactive) | -0.47% (inactive)
O=C(C1CCCN1S(=O)(=O)c1cccc2cccnc12)N1CCn2c1nc1ccccc12 (stereo not drawn) | 100% | 84.5% (inactive) | 100% (inactive) | 64.9% (inactive) | 94.1% (inactive) | 1.47% (inactive) | 92.6% | 94.1% | 0.9% (inactive) | 4.67% (inactive) | -4.09% (inactive) | 4.54% (inactive) | 0.79% (inactive) | 97.4% (inactive) | 101% (inactive) | 0.235% (inactive) | 1.58% (inactive)
Cc1nc2ccccc2c2oc(C(=O)N3CCC(N4CCCCC4)CC3)cc12 | 102% | 104% (inactive) | 102% (inactive) | 75.7% (inactive) | 87.4% (inactive) | 9.3% (inactive) | 78.1% | 87.4% | -2.82% (inactive) | 0.17% (inactive) | -9.32% (inactive) | -4.43% (inactive) | -4.92% (inactive) | 83.9% (inactive) | 79.6% (inactive) | 0.43% (inactive) | 4.3% (inactive)
COc1cccc(C2CC(c3ccc(C)cc3)Nc3nc(N)nn32)c1 (stereo not drawn) | 88% | 98.5% (inactive) | 88% (inactive) | 99.2% (inactive) | 97.9% (inactive) | 4.01% (inactive) | 93.9% | 97.9% | -0.4% (inactive) | -5.9% (inactive) | -2.17% (inactive) | 2.23% (inactive) | 0.54% (inactive) | 98.6% (inactive) | 95.5% (inactive) | 0.515% (inactive) | -0.56% (inactive)
CCN1CCN(C(=O)c2cn(CC)c3ccc(S(=O)(=O)N(C)C)cc3c2=O)CC1 | 85.5% | 104% (inactive) | 85.5% (inactive) | 100% (inactive) | 107% (inactive) | 11% (inactive) | 96.5% | 107% | 0% (inactive) | -1% (inactive) | -7.52% (inactive) | -18% (inactive) | -2.35% (inactive) | 101% (inactive) | 93.7% (inactive) | 2.08% (inactive) | -1.09% (inactive)
O=C(Nc1ccc2c(c1)OCO2)c1ccc(CN2CCOCC2)cc1 | 97.5% | 88% (inactive) | 97.5% (inactive) | 98.7% (inactive) | 97.3% (inactive) | 9.03% (inactive) | 88.3% | 97.3% | -7.07% (inactive) | 7.1% (inactive) | -6.27% (inactive) | -16.3% (inactive) | 0.57% (inactive) | 71.3% (inactive) | 81.5% (inactive) | -0.165% (inactive) | 9.65% (inactive)
Cc1cc(NC(=O)CS(=O)(=O)c2cn(Cc3cccc(F)c3)c3ccccc23)no1 | 124% | 75.5% (inactive) | 124% (inactive) | 69.7% (inactive) | 92.7% (inactive) | 3.98% (inactive) | 88.7% | 92.7% | -6.62% (inactive) | -4.67% (inactive) | -5.79% (inactive) | -24.3% (inactive) | -1.03% (inactive) | 65.8% (inactive) | 72.2% (inactive) | 1.3% (inactive) | 5.39% (inactive)
CN(CCNS(=O)(=O)c1ccc2c(c1)oc(=O)n2C)Cc1ccccc1 | 86% | 99% (inactive) | 86% (inactive) | 90.7% (inactive) | 98.1% (inactive) | 10.2% (inactive) | 87.9% | 98.1% | -2.95% (inactive) | -2.33% (inactive) | -2.83% (inactive) | 5.57% (inactive) | -1.52% (inactive) | 97.5% (inactive) | 90.2% (inactive) | 2.44% (inactive) | 4.66% (inactive)
O=C(c1ccco1)N1CCN(C2=NS(=O)(=O)c3ccccc32)CC1 | 104% | 142% (inactive) | 104% (inactive) | 99.1% (inactive) | 94.8% (inactive) | 3.94% (inactive) | 90.8% | 94.8% | -1.69% (inactive) | -12.7% (inactive) | -13.5% (inactive) | -1.96% (inactive) | -2.12% (inactive) | 93.1% (inactive) | 96.3% (inactive) | 0.41% (inactive) | 6.34% (inactive)
CCCC(=O)NCCc1cc2c(C)ccc(C)c2[nH]c1=O | 106% | 93% (inactive) | 106% (inactive) | 110% (inactive) | 98.8% (inactive) | 12.1% (inactive) | 86.7% | 98.8% | -5.6% (inactive) | 9.33% (inactive) | -4.56% (inactive) | -10.1% (inactive) | -0.5% (inactive) | 111% (inactive) | 103% (inactive) | 0.625% (inactive) | 0.95% (inactive)
CCOC(=O)c1ccc(NS(=O)(=O)c2ccc3c(c2)oc(=O)n3C)cc1 | 132% | 118% (inactive) | 132% (inactive) | 118% (inactive) | 113% (inactive) | 7.4% (inactive) | 105% | 113% | -0.77% (inactive) | -2.17% (inactive) | -0.745% (inactive) | 3.2% (inactive) | 1.82% (inactive) | 101% (inactive) | 86.4% (inactive) | 0.865% (inactive) | 2.11% (inactive)
Cc1onc(-c2ccccc2Cl)c1C(=O)Nc1cnn(Cc2ccccc2)c1 | 88.5% | 98% (inactive) | 88.5% (inactive) | 73.6% (inactive) | 81.5% (inactive) | -5.4% (inactive) | 86.9% | 81.5% | -5.73% (inactive) | 0.33% (inactive) | -12.3% (inactive) | -9.34% (inactive) | 1.54% (inactive) | 83.2% (inactive) | 73% (inactive) | 1.07% (inactive) | 2.37% (inactive)
Fc1ccc(-c2nnc3ccc(N4CCCC4)nn23)cc1 | 80% | 90.5% (inactive) | 80% (inactive) | 64.2% (inactive) | 94.5% (inactive) | 16.8% (inactive) | 77.7% | 94.5% | -0.27% (inactive) | 8.52% (inactive) | 11.7% (inactive) | 32.5% (inactive) | -5.62% (inactive) | 102% (inactive) | 86.3% (inactive) | 0.685% (inactive) | 5.61% (inactive)
O=C(c1sc2ccccc2c1Cl)N(Cc1cccs1)C1CCS(=O)(=O)C1 (stereo not drawn) | 100% | 100% (inactive) | 100% (inactive) | 73.2% (inactive) | 85.5% (inactive) | 3.69% (inactive) | 81.8% | 85.5% | 1.07% (inactive) | 0.17% (inactive) | -7.52% (inactive) | -11.5% (inactive) | -4.05% (inactive) | 92.2% (inactive) | 86.5% (inactive) | 0.395% (inactive) | 7.16% (inactive)
O=C(NCc1cccs1)C(Cc1ccccc1)n1cccc1 (stereo not drawn) | 114% | 110% (inactive) | 114% (inactive) | 106% (inactive) | 94.6% (inactive) | 8.57% (inactive) | 86% | 94.6% | -1.67% (inactive) | -5.67% (inactive) | 3.97% (inactive) | -4.98% (inactive) | 0.04% (inactive) | 92.6% (inactive) | 89.9% (inactive) | 3.21% (inactive) | 3.72% (inactive)
